# Assay results taken from paper PMC9911399, “Two distinct binding modes provide the RNA-binding protein RbFox with extraordinary sequence specificity”.
# Numbering of substitutions follows the chain as printed; changes in the protein carry UniProt numbers. Over roughly 16,000 sequences, “ka relative to ugcaugu” has its median near 0.096; the highest 2% begin near 0.35. Many of the other results were omitted from the sample, so the highest values are more common in it than they were.
# T1: RBFOX1 RRM RbFoxmut (Fox-RRM*) (Homo sapiens, UniProt Q9NWB1 109-208, R118D;E147R;N151S;E152T)
# T1 sequence: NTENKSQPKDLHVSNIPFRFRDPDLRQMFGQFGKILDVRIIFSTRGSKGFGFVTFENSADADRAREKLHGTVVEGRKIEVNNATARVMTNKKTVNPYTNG
# B1: UAACUCA (DNA:RNA)
# RNA: GGGAGACCGGAAUUCAGAUUGUCCUAACUCAUUAAAUCCCGUCGUAGCCACCA
# DNA 1: CAATCTGAATTCCGGTCTCCC
# DNA 2: TGGTGGCTACGACGGGATT
# B2: CCUCUGC (DNA:RNA)
# RNA: B1 RNA with U25C, A26C, A27U, C30G, A31C
# DNA 1: CAATCTGAATTCCGGTCTCCC
# DNA 2: TGGTGGCTACGACGGGATT
# B3: GACAUAA (DNA:RNA)
# RNA: B1 RNA with U25G, A27C, C28A, C30A
# DNA 1: CAATCTGAATTCCGGTCTCCC
# DNA 2: TGGTGGCTACGACGGGATT
# B4: GCAUAAU (DNA:RNA)
# RNA: B1 RNA with U25G, A26C, C28U, U29A, C30A, A31U
# DNA 1: CAATCTGAATTCCGGTCTCCC
# DNA 2: TGGTGGCTACGACGGGATT
# B5: GCAUAGA (DNA:RNA)
# RNA: B1 RNA with U25G, A26C, C28U, U29A, C30G
# DNA 1: CAATCTGAATTCCGGTCTCCC
# DNA 2: TGGTGGCTACGACGGGATT
# B6: GCAUGAA (DNA:RNA)
# RNA: B1 RNA with U25G, A26C, C28U, U29G, C30A
# DNA 1: CAATCTGAATTCCGGTCTCCC
# DNA 2: TGGTGGCTACGACGGGATT
# B7: GCAUUUU (DNA:RNA)
# RNA: B1 RNA with U25G, A26C, C28U, C30U, A31U
# DNA 1: CAATCTGAATTCCGGTCTCCC
# DNA 2: TGGTGGCTACGACGGGATT
# B8: GCAUAAA (DNA:RNA)
# RNA: B1 RNA with U25G, A26C, C28U, U29A, C30A
# DNA 1: CAATCTGAATTCCGGTCTCCC
# DNA 2: TGGTGGCTACGACGGGATT
# B9: GCAUGAU (DNA:RNA)
# RNA: B1 RNA with U25G, A26C, C28U, U29G, C30A, A31U
# DNA 1: CAATCTGAATTCCGGTCTCCC
# DNA 2: TGGTGGCTACGACGGGATT
# B10: CGCCCUU (DNA:RNA)
# RNA: B1 RNA with U25C, A26G, A27C, U29C, C30U, A31U
# DNA 1: CAATCTGAATTCCGGTCTCCC
# DNA 2: TGGTGGCTACGACGGGATT
# B11: UCGUUAU (DNA:RNA)
# RNA: B1 RNA with A26C, A27G, C28U, C30A, A31U
# DNA 1: CAATCTGAATTCCGGTCTCCC
# DNA 2: TGGTGGCTACGACGGGATT
# B12: UGUAGGC (DNA:RNA)
# RNA: B1 RNA with A26G, A27U, C28A, U29G, C30G, A31C
# DNA 1: CAATCTGAATTCCGGTCTCCC
# DNA 2: TGGTGGCTACGACGGGATT
# B13: UGUAUGC (DNA:RNA)
# RNA: B1 RNA with A26G, A27U, C28A, C30G, A31C
# DNA 1: CAATCTGAATTCCGGTCTCCC
# DNA 2: TGGTGGCTACGACGGGATT
# B14: UGUAAUG (DNA:RNA)
# RNA: B1 RNA with A26G, A27U, C28A, U29A, C30U, A31G
# DNA 1: CAATCTGAATTCCGGTCTCCC
# DNA 2: TGGTGGCTACGACGGGATT
# B15: UGUAUGA (DNA:RNA)
# RNA: B1 RNA with A26G, A27U, C28A, C30G
# DNA 1: CAATCTGAATTCCGGTCTCCC
# DNA 2: TGGTGGCTACGACGGGATT
# B16: UGUCGUA (DNA:RNA)
# RNA: B1 RNA with A26G, A27U, U29G, C30U
# DNA 1: CAATCTGAATTCCGGTCTCCC
# DNA 2: TGGTGGCTACGACGGGATT
# B17: UGUGUGG (DNA:RNA)
# RNA: B1 RNA with A26G, A27U, C28G, C30G, A31G
# DNA 1: CAATCTGAATTCCGGTCTCCC
# DNA 2: TGGTGGCTACGACGGGATT
# B18: UGUAUGG (DNA:RNA)
# RNA: B1 RNA with A26G, A27U, C28A, C30G, A31G
# DNA 1: CAATCTGAATTCCGGTCTCCC
# DNA 2: TGGTGGCTACGACGGGATT
# B19: CGUAAUG (DNA:RNA)
# RNA: GGGAGACCGGAAUUCAGAUUGUCCCGUAAUGUUAAAUCCCGUCGUAGCCACCA
# DNA 1: CAATCTGAATTCCGGTCTCCC
# DNA 2: TGGTGGCTACGACGGGATT
# B20: UGUAUUC (DNA:RNA)
# RNA: B19 RNA with C25U, A29U, G31C
# DNA 1: CAATCTGAATTCCGGTCTCCC
# DNA 2: TGGTGGCTACGACGGGATT
# B21: UGUAGGG (DNA:RNA)
# RNA: B19 RNA with C25U, A29G, U30G
# DNA 1: CAATCTGAATTCCGGTCTCCC
# DNA 2: TGGTGGCTACGACGGGATT
# B22: UGUUAAA (DNA:RNA)
# RNA: B19 RNA with C25U, A28U, U30A, G31A
# DNA 1: CAATCTGAATTCCGGTCTCCC
# DNA 2: TGGTGGCTACGACGGGATT
# B23: UGUAAUC (DNA:RNA)
# RNA: B19 RNA with C25U, G31C
# DNA 1: CAATCTGAATTCCGGTCTCCC
# DNA 2: TGGTGGCTACGACGGGATT
# Target: T1, RBFOX1 RRM RbFoxmut (Fox-RRM*)
# Experiment: EMSA; HiTS-Eq, 1 nM pool, 10 min; buffer printed only for the single-RNA assays: 10 mM Tris pH 7.5, 150 mM NaCl, 3.4 mM EDTA, 0.001% NP-40, 30 C
# Details: tags: His6 N-terminal (pET28a); label: 5' 32P
# Outline: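 A pool of RNA with 7 randomized nucleotides, 5′-radiolabelled and with DNA-annealed flanks, was equilibrated at 1 nM for 10 min in 50 µL with purified RbFox RRM, wild type or mutant, across increasing protein concentrations. Free RNA was separated by 8% native PAGE, excised, reverse-transcribed, barcoded by PCR and sequenced. Relative association constants were obtained from read-count changes of each RNA species versus the control reaction and normalised to the cognate motif.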
row,Binder,binding signal
1,B1,0.1 KA relative to UGCAUGU
2,B2,0.0985 KA relative to UGCAUGU
3,B3,0.115 KA relative to UGCAUGU
4,B4,0.115 KA relative to UGCAUGU
5,B5,0.132 KA relative to UGCAUGU
6,B6,0.798 KA relative to UGCAUGU
7,B7,0.113 KA relative to UGCAUGU
8,B8,0.144 KA relative to UGCAUGU
9,B9,0.551 KA relative to UGCAUGU
10,B10,0.0724 KA relative to UGCAUGU
11,B11,0.11 KA relative to UGCAUGU
12,B12,0.115 KA relative to UGCAUGU
13,B13,0.684 KA relative to UGCAUGU
14,B14,0.381 KA relative to UGCAUGU
15,B15,0.44 KA relative to UGCAUGU
16,B16,0.13 KA relative to UGCAUGU
17,B17,0.173 KA relative to UGCAUGU
18,B18,0.394 KA relative to UGCAUGU
19,B19,0.157 KA relative to UGCAUGU
20,B20,0.207 KA relative to UGCAUGU
21,B21,0.0751 KA relative to UGCAUGU
22,B22,0.11 KA relative to UGCAUGU
23,B23,0.157 KA relative to UGCAUGU
